# Hits are enriched below; roughly 12% of the tested compounds scored in any of these assays.
# NS1 inh – influenza NS1 inhibition; actives 0.4% (n = 270,000); Potency, µM (top dose mostly 46.1 µM); calls by dose curve; also: actives are rising curves; nearly all actives have a fitted effect of over 50% in size
#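 Compounds were scored for reversing the slow growth caused by influenza A NS1 in S. cerevisiae, measured by optical density at 600 nm. Assay medium contained 2% galactose at pH 6.0; NS1-free yeast of the same strain were the positive control.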
# SARS PLpro yeast – inhibitors of SARS-CoV papain-like protease in yeast; S. cerevisiae expressing SARS-CoV PLpro, growth rescue; Potency, µM (doses to about 32.9 µM), usual class: activators; actives 0.19% (n = 330,000); AID 485353; calls by dose curve; also: nearly all actives have a fitted effect of over 55% in size
# HCV inh – blocks hepatitis C virus | Huh7.5.1 HCVcc-Cre infection, luciferase reporter, 44 h | Potency, µM (doses to about 41.8 µM), hits mostly inhibitors | actives 3.4% (n = 340,000)
#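 Antiviral activity was scored by luciferase reporter output from cells infected with HCVcc-Cre (~0.5 moi) in presence of compound, 44 h infection period, cells seeded 1,000/well 4 h prior.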
# AMA1 RON2 block – disrupts binding of P. falciparum AMA1 to RON2; AlphaScreen AMA1-biotinylated RON2 peptide binding; Potency, µM (series often up to 58.2 µM), most hits filed as inhibitors; actives 0.2% (n = 360,000); AID 720542; also: nearly all actives have a fitted effect of over 45% in size
#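 AMA1 (3D7) with his tag at 25 nM final met compounds first, then biotinylated RON2 peptide at 25 nM; detection used donor plus acceptor beads, 10 µg/mL apiece, read by AlphaScreen after 30 min at room temperature.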
# Pf growth 48h – inhibits P. falciparum growth in the first generation, 48 h; P. falciparum luciferase growth in erythrocytes, 48 h; Potency, µM (highest dose often 28.7 µM), most hits filed as inhibitors; actives 5.9% (n = 310,000)
#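 Luciferase-expressing P. falciparum in infected erythrocytes (2% hematocrit, 0.1% parasitemia final) in RPMI 1640/0.5% Albumax were exposed to compound for 48 hours at 37 C, 5% CO2; growth read as luminescence.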
# Pf growth 96h – inhibits malaria parasite growth, 96 h; P. falciparum luciferase reporter growth, 96 h; AID 504834; actives 6.9% (n = 320,000); Potency, µM (highest dose often 28.7 µM), usual class: inhibitors
#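 Delayed-death screen, second-generation endpoint: infected erythrocytes, 2% hematocrit, 0.05% parasitemia final; 96 hours at 37 C, 5% CO2; luciferase detection reagent; luminescence decrease equals reduced growth.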
# A number is an active result; - = inactive; ? = inconclusive; . = no result shown; [ ] = another dose, or the depositor's remark. Unless noted, calls follow the shape of the dose curve; as a rule, active = well fitted curve in the direction sought with a large enough effect; inconclusive = small, poorly fitted or top-dose-only effect, or another doubt; inactive = no such curve, though single readings can be large; an effect the other way counts as inactive or inconclusive.
SMILES,NS1 inh,SARS PLpro yeast,HCV inh,AMA1 RON2 block,Pf growth 48h,Pf growth 96h
C=CCn1c2ccccc2c2nnc(SCCCn3c(=O)[nH]c4ccccc43)nc21,-,-,10µM,-,13.1µM,-
COc1ccc(/C=N/n2cc(-c3ccccc3)nc2N)cc1,-,-,-,-,?,10µM
CC1(C)Oc2ccc(C#N)cc2[C@H](N2CCCC2=O)[C@H]1O,.,.,.,.,-,-
CCOc1ncccc1C(=O)NCCc1ccc(Cl)cc1,-,-,-,-,-[0.00184 µM],-
CCN(CC)S(=O)(=O)c1cc(C(=O)Nc2cc(C)[nH]n2)ccc1Cl,-,-,?,-,.,-
COc1ccc(S(=O)(=O)Nc2ccc(-c3ccc4nncn4n3)cc2)c(OC)c1,.,-,-,-,?,?
Cc1ccccc1Nc1nc(N)nc(CSc2nnc(-c3ccccc3)n2C)n1,-,-,-,-,?,13µM
O=C(CCc1nnc(CCc2ccccc2)o1)NC(c1cccnc1)C(F)(F)F (centres undefined),-,-,-,-,-,-
COC(=O)C1=NN(c2ccc(C)cc2)C2(S1)SC(C(C)=O)=C(C)N2c1ccccc1 (centres undefined),-,-,-,-,10µM,.
O=C(CCNC(=O)c1ccc([N+](=O)[O-])cc1)Nc1ccc(F)cc1F,-,-,-,-,-,-
COc1ccc(NC(=O)c2ccco2)cc1NC(=O)c1ccco1,-,-,-,-,-,-
Cc1ccc(C(=O)N2CCN3C(=O)c4ccccc4C23c2ccc(Cl)cc2)cc1 (centres undefined),-,-,10µM,-,.,6.6µM
O=C(CCS(=O)(=O)c1ccc(Br)cc1)N1CCCCCC1,-,-,-,-,-,-
COc1cc(-c2[nH]ncc2CN(C)Cc2nonc2C)cc(OC)c1OC,-,-,?,-,?,1.7µM
Cc1cc(C)nc(/N=C(\N)Nc2ccccc2-c2ccccc2)n1,-,-,?,-,?,-
O=C(c1nc2ccccn2c1CNCC1OCCc2ccccc21)N1CCOCC1 (centres undefined),-,-,-,-,-,12µM
C/C(=N\NC(=O)c1ccccc1OCc1ccc(F)cc1)c1ccccn1,.,-,2.8µM,-,1.5µM,4.1µM
COC(=O)[C@H]1[C@H]2C[C@@H]3c4[nH]c5cc(OC)ccc5c4CCN3C[C@H]2C[C@@H](OC(=O)c2ccc(N)cc2)[C@@H]1OC,-,-,?,-,12µM,13µM
Cc1cc(OCC(=O)Nc2cc(C(C)(C)C)on2)ccc1[N+](=O)[O-],-,?,-,-,-,?
O=C(NCCOC(=O)c1ccccc1C(=O)OCCNC(=O)c1cccnc1)c1cccnc1,-,-,-,-,.,-
COc1ccc(N2CCN(C(c3cccs3)C(C)NS(=O)(=O)c3ccccc3)CC2)cc1 (centres undefined),-,-,?,?,13.1µM,?
CCOC(=O)C1(Cc2ccccc2)CCCN(Cc2cccc(C(C)=O)c2)C1 (centres undefined),-,-,-,-,?,-
CCCC1C(=O)Nc2ccccc2N1C(=O)c1ccc(C(C)(C)C)cc1 (centres undefined),-,-,?,-,?,9.3µM
N#CCCn1cc(C(=O)N2CCOCC2)c(-c2ccc3c(c2)OCCO3)n1,.,-,-,-,-,-
Nc1nc(Cl)nc(N(c2ccccc2)c2ccccc2)n1,-,-,-,-,-,-
O=[N+]([O-])c1cc(C=NN2CCCCCC2)ccc1Cl,.,.,?,14µM,.,.
CCC(=O)NC(C)c1cc(Cl)c2cccnc2c1O (centres undefined),.,-,.,.,?,?

# Bioassay records (PubChem BioAssay)
